Whole data set: some 2,300 sequences, median “median log2 fold change of GCK-ALFA target abundance (FLAG IP / Myc IP barcode read proportion)” near 0.095, cut for the lowest 2% near -0.47. Only a selection was taken, and the lowest values are over-represented in it overall.
B1: LC3A_28_1235 (protein)
chain: NAVEKQIEAAKAEVEAAVAAGEEALVELTVTKETTEEDVEKIIKAMEEIAALAATLPALTIIIDVERGVKQEHIDKLADAADAIEAKYPNVTVIIALEEE
B2: LC3A_17_590 (protein)
chain: SEEIREELEELLKELKELIKEAKKLGIPEAKEVEKLLKEAEKALKEGKLREAAELLREAADLLADALEEIEEELGSKASVLEMEANGLALRAEGILLKLE
B3: LC3A_17_592 (protein)
chain: SEEIKKEIEELLKELKKLIKKMKELGIPEAKEIEKLLKEAEKALKEGDLKKAAELLAKAADLAADALEEKEEELGSEASVLEMEANGLELRAIGILLKLD
B4: LC3A_28_956 (protein)
chain: SALEEALKKAIEEAKKAAEKGEPAVITIKVPGDADEEDIEKVIEALREIAEILKDVKGAAIIVDVDGKVKQEHIDKIAEEAERIEKEYPNVTVIIALDEE
B5: LC3A_3_1793 (protein)
chain: AQARIDALLAELRAAGKSDETLAAVRAAATALADRGYEEALATFIEELRELIDAPDEILLDLAEEVLRLIEEEDLDEEELTERIKELAELARNEAEIIEL
B6: LC3A_free_8_2441 (protein)
chain: SNQELVDAALKLLDELEEEIEKKAKELGLDETDIGLLLLEVGSAISEVISLSDASPEEILKATKEDLEEIIKLAEEINKELAKIVKEKAEKILKELEKLL
B7: LC3A_28_693 (protein)
chain: SAIDKQIAAARAEADAAIAAGEEATLTITVTADTTQADVDRIMAAIEEIAARMAASAKLNIIIDVEAGVPQEHLDRLADFGDALAARYPNVNIIIALDED
B8: LC3A_free_39_2214 (protein)
chain: SEEELEELIKEVAKESGLDYEYIKKKIEEIKEIAGLSLEQMKELVKAILEAVKAGADAEEILKRILALAKELKAAGKSPEEIAEALIEEAEDFRNLIPLD
B9: LC3A_free_39_2217 (protein)
chain: SMEEIEKLIKEIAEEGGIDYEYVKKKIEEIKEVAGLSDEQILELVKAILEAVKAGADAKEILERILKLAKELKEEGKSPEEIAKELLEEIEDFRNLIPLD
B10: LC3A_free_39_2288 (protein)
chain: SMEELEKAVKRLAELLDKIEGVTEEEKQTILEAAKKSLETAKAILEALETIEKDGGDVAEAAKRIAAKIKELEAAGKSLEEMTEEIIALTKDLVNLIPID
B11: LC3A_3_1447 (protein)
chain: AEELREEALELLRERGASPETIAAAEELFDALIEKGYLEAMELVLEFLKEVKDASDEFLLETFKDLLELVLTSDDSPEEMKKKIEEELSAFRSELEIEEL
B12: LC3A_3_1875 (protein)
chain: MDEKIEETIELLKEAGASEETIEKFEEVAELLKERGYEEALETLIEEVKKLAGTSDEILLDFLEEVLEVLKTKDLSEEELIEEIKRIARLALNEAEIIEL
B13: LC3A_3_1892 (protein)
chain: LEERVEETVERLKEAGASEETIELFLEAAELLLERGYYEALETLIDEVEELIDLPDEILLDFLEEVLEVLETEDLSEEELIERIKELARLAKNEGEIEEL
B14: LC3A_3_1891 (protein)
chain: LEERIERTEELLREKGASEETIELFRKVMELLKARGYEEALKTLIEEVEELADLPDEILLDFLEEVLEVLETEDLSEEELIKKIKELARLARNEGEIIEL
B15: LC3A_28_685 (protein)
chain: SKTEEDLKKALEEAEEALKKGEPTVVRINVYGDVTEEELEKVLKALEEIAKILNKIPGSAIIVDIDADVDEEFEDKIIDKAEELEKKYPNVTIIIALEER
B16: LC3A_28_1013 (protein)
chain: MSIVEETKKKIEEALKEAEKGEDAYLEVEITSEATQEEVEEVLELIEKAAKEVSKLPNVKLYVVIYDDSNQENHQLIVDAADRIEEKYPNVHVIVAYDDE
B17: LC3A_45_1937 (protein)
chain: MYLATIDLIVPRELAEEALALAEEIARELEEENDGKVEVDLETLRESYEATRDEEDVLLVVKIYAETEELALDVADRLVDRLRAALGPRVAAIISVEEVP
B18: LC3A_free_46_2420 (protein)
chain: MTLDIDIDVLAKTEETAKAVAKELTKTLEDTAKELGVKVEIKVEIEKLEDGTYYVHIDATFTGVTEEQAQQIEDKVIDKVEELEKKYPEILGSIISSELE
B19: LC3A_free_26_2152 (protein)
chain: DIFIDLVELDKAIELLEKALKLLEEDKNASEELKKLVKEALKKAEEMTLESLEEAKKLVEEALKLLEKDKSLSEEKKKELKKLLEEALKLLEKNIEIAKS
B20: LC3A_28_1030 (protein)
chain: AALKAAAAAALAEARAQFEAGEEAVVTLDVGDVPTAEAKAVVTAFLAELRALSAEYGGRKVSVVINYDGDQATLDAIIDAAEAAEAEDPNLTVIIAYADN
B21: LC3A_3_1549 (protein)
chain: MEELLEETLKRLKEAGASEEVIEAVRKALQALIDRGYEEALKEFAREVEELIGLPDEILLDFAEEVLRAIEEEDLNEEELIERIKEIATIAKNEGEIIEL
B22: LC3A_28_855 (protein)
chain: SETRKSIEEAREELEKAREAKEPAVITVTVTSDVTEEEVEEVIELIKEAAEASKEVPDLTLIIDFEGEIDPEHLNRITDAADEAIKKNPKLNVIFALDEE
B23: LC3A_147_414 (protein)
chain: TVVEIDILVKSKEAVEKIKERMKEIVKELKAKGYKVKLEIKVEEVEPGVYLVDITIEIEAETKEDAEAAANFVLDKIDEMEEELKDEILGSLISVEIEEK
B24: LC3A_127_214 (protein)
chain: EKEKLIKELLELIRKAQELLAKPDYDLEEIRKLLEEAIKVAKELLKLDERFKPVLEDLESALKLVDQMENLSPAEQEEARERVSMLLDGAEIELLSLELK
B25: LC3A_147_516 (protein)
chain: YKVTVEIDLLLKNSKELAEEMAEEIKEYLESKGYEVEVELEFEEDEDGTIFAKITITVKAETKEEAEKVANEVLEKIDELLEKYKDKILGALISVSIEEE
B26: LC3A_147_517 (protein)
chain: YLVEVEIDMLLKNSKELAEEIAKEIEERLKEKGYKVEVELEFEEDEDGTIFADITIKVEAETLEEAKEVANEILDIIDELLEKNKDKILGALISVSITKK
B27: LC3A_132_295 (protein)
chain: MEEKAEKYLKELKALIAAAKANIDDDAKVTALLKEIEAKIEEAEKELTPEEVAKVFEEVADELWALSQVFDAAGKEQLALEADGLAIEAASLALRAKEKI
B28: LC3A_45_1925 (protein)
chain: MWEATLDVLVPRELAEKAYATAKELMAELEAEHGPDLRVDWATLDESYAASKDEEDVYLEIRIYHPDEQVALDAADRLEDELNAALGGKASSIISLKKLP
B29: LC3A_free_8_2533 (protein)
chain: KREEFVNKALELLDEFEEEIRKKAKELGLDELDILDLELLIGSLKIEVVELRDKPMEEILKTIEEGLEEIIEEAKELSEELAEKVEELAEEILEELKEMM

The binders below were run against MAP1LC3A, Q9H492 (assay: median log2 fold change of GCK-ALFA target abundance (FLAG IP / Myc IP barcode read proportion) (log2 ratio); each designed protein is fused to an ALFA-tag nanobody in HEK293 cells to bring the named protein to FLAG-tagged glucokinase (GCK); Myc marks an untargeted standard; higher = target protein stabilised (more abundant)). Details: target protein: 3xFLAG-MCP-GCK-ALFA reporter; HEK293 landing pad (RPLP).
Description: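 LABEL-seq trans screen in HEK293 landing-pad cells. Each de novo designed 100-aa effector handle, binding the indicated effector (E3 ligase, DUB or autophagy protein), is fused to a constant NbALFA target handle and induced with 2 ug/mL doxycycline. A FLAG-MCP-GCK-ALFA target and a Myc-MCP standard reporter were transfected, and after 48 h circRNA barcodes were recovered by anti-FLAG and anti-Myc IP and sequenced. The value is the median across barcodes (at least 3 per design) of log2(FLAG/Myc read-proportion ratio), with the two transfection replicates pooled. Negative values mean degradation and positive values mean stabilisation of the target.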

Binder	median log2 fold change
B1	0.0727
B2	0.0276
B3	-0.636
B4	-0.0851
B5	0.139
B6	0.0457
B7	0.211
B8	-0.832
B9	-0.012
B10	0.326
B11	0.173
B12	0.289
B13	-0.691
B14	-0.0314
B15	-0.264
B16	-0.261
B17	-0.359
B18	-0.177
B19	0.192
B20	-0.268
B21	0.258
B22	0.127
B23	-0.515
B24	0.409
B25	-0.0638
B26	-0.778
B27	0.0471
B28	-0.101
B29	-0.133

Reference: the supplement of paper PMC12632987
